TEAD-YAP block: TEAD-YAP interaction inhibition | HEK-TIYL cells, TEAD-Gal4/YAP UAS-luciferase luminescence | inhibition, % at 9.12 µM | 640,000 tested, 1.4% active | AID 1259422; in the data active = inhibition above about 32%;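 also: 0% = median of test compound wells and 100% = reference inhibitor wells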
FBW7 activator: activators of human E3 ligase FBW7; AlphaScreen FBW7–phospho-cyclin E peptide binding, activator screen; normalized activity (activation), % at 26.1 µM; 650,000 tested, 0.13% active; Q969H0; in the data active = normalized activity above about 1.9%;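 also: purified mutant Fbw7 with reduced substrate affinity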
GPR151 ag: activators of human GPR151; 650,000 tested, 1% active; Q8TDV0; PathHunter beta-arrestin GPR151 cells, luminescence; AID 1508602; activation, % at 11.2 µM; in the data active = activation above about 4.9%;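 also: 0% = median of compound wells and 100% = cells with positive control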
MITF primary: human MITF inhibition, primary screen. O75030. AlphaScreen MITF homodimerization, bead proximity signal. inhibition, % at 2.6 µM. 650,000 tested, 0.91% active; in the data active = inhibition above about 50%;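 also: 0% = vehicle wells with protein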
Target sequence (O75030 whole entry, looked up): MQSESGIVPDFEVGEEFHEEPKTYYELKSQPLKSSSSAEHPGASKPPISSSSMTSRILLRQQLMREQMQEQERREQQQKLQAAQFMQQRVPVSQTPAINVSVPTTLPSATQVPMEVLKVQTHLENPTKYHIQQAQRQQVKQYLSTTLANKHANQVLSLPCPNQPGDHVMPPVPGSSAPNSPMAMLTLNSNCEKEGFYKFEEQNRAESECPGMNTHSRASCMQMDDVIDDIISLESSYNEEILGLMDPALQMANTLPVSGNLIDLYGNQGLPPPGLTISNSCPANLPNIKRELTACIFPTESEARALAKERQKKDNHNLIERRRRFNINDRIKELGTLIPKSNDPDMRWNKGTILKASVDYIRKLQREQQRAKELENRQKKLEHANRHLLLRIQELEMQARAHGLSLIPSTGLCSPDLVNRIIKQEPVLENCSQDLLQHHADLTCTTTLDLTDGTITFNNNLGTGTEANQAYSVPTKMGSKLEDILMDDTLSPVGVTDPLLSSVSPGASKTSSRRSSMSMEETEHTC
GPR151 confirm: confirmation of human GPR151 activators; shares compounds with GPR151 ag; GPR151 PathHunter beta-arrestin cells, luminescence, 90 min; % of EA-reagent control over plate median; activation, % at 11.2 µM; 6,700 tested, under 10 active; AID 1508609;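 active = mean percent activation across replicates above the confirmation screen cutoff of 4.91%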
GPR119 ag: counter-screen for GPR151 activators: effect on human GPR119; activation, % at 11.2 µM; GPR119 PathHunter beta-arrestin cells, luminescence, 90 min; 0 = compound-well median, 100 = enzyme-acceptor control; 6,700 tested, 0.3% active; shares compounds with GPR151 ag;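 active = mean percent activation in the counterscreen above 29.09%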;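 also: counterscreen on off-target GPR119 to flag nonselective hits from the GPR151 activator screen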
Active calls of the source: *; / = not tested or not shown. In the library only some 3.5% were active in any assay of this set; here they are far more common.

SMILES	TEAD-YAP block	FBW7 activator	GPR151 ag	MITF primary	GPR151 confirm	GPR119 ag
CCNS(=O)(=O)c1ccc(CCC(=O)NC2CC2)cc1	-11.8	0.1	6.7*	11.4	0.3	10.2
COc1cccc(CN2CCC3(CC2)CC3C(=O)NCc2cccc(C(F)(F)F)c2)c1O (centres undefined)	-2.8	-0.1	5.0*	-4.2	0.9	12.9
Cc1ccccc1NC(=S)N(Cc1cccc(Br)c1)CC1CCC(C(=O)O)CC1 (centres undefined)	-0.2	-0.1	7.6*	-1.0	-0.7	-1.8
CC(=O)Nc1ccc(NC(=O)C2CC(=O)N(c3ccc(Br)cc3)C2)cc1 (centres undefined)	-4.5	-0.1	8.5*	2.5	-1.4	-15.1
CCN1CCN(CC(O)COCc2ccc3c(c2)OCO3)CC1 (centres undefined)	5.3	0.2	0.1	11.2	/	/
O=C(CCC1CCCC1)Nc1ccc2c(c1)C(=O)NCCO2	-62.5	0.1	-0.7	5.7	/	/
O=c1oc2ccc(Br)cc2cc1-c1csc(-c2ccc(Cl)cc2)n1	1.0	0.3	2.3	7.4	/	/
O=C(CN1C(=O)/C(=C/c2ccccc2)Sc2ccccc21)NCc1ccc2c(c1)OCO2	-1.0	0.0	9.0*	-2.2	0.2	-1.3
CCCCC(Sc1nc2ccccc2c2nc(-c3ccccc3OC)nn12)C(=O)OCC (centres undefined)	-7.6	0.0	5.4*	-3.4	-0.1	2.3
COC(=O)c1c(C)oc2ccc(N(C(C)=O)S(=O)(=O)c3cccc([N+](=O)[O-])c3)cc12	5.0	-0.1	0.5	9.7	/	/
CC(C)(C)c1ccc(NC(=O)COC(=O)c2ccc([N+](=O)[O-])s2)cc1	-9.8	-0.2	6.1*	-5.0	-0.8	-6.2
Cn1c(=O)c2c(nc(SCc3ccccn3)n2C)n(C)c1=O	13.0	0.1	0.4	12.7	/	/
CC(C)C12CN3CC(C(C)C)(CN(C1)C3c1ccccc1Cl)C2=O (centres undefined)	-6.2	-0.1	-0.1	4.1	/	/
C#CCOC(=O)CCCC(=O)Nc1ccc(Cl)cc1	3.8	0.0	-0.5	-6.4	/	/
CCCN(CCC)CCCNC(=O)c1cccc2c1SCCC2=O	3.4	-0.2	-0.8	-6.2	/	/
Cc1cnc(Nc2ccccc2)nc1NCCOc1ccccc1	7.2	-0.1	6.0*	-5.6	0.6	0.6
Cn1c(=O)c2c(nc3n(CCc4ccccc4)c(-c4ccc(Br)cc4)cn23)n(C)c1=O	17.6	0.1	5.6*	16.2	-0.3	1.3
CCN1CCN(CCOc2ccc3ccccc3c2)CC1	9.4	-0.2	0.9	36.5	/	/
O=S(=O)(NCc1ccco1)c1cccc(Nc2ncnc3sccc23)c1	-1.8	-0.2	-1.3	0.9	/	/
NS(=O)(=O)c1ccc(Nc2nccc(-c3ccccc3)n2)cc1	-16.0	-0.2	-0.6	-5.1	/	/
COc1cccc2cc(-c3csc(NC(=O)c4ccccc4SC)n3)oc12	-1.9	-0.1	-0.7	17.6	/	/
O=C(CN1Cc2ccccc2OC(c2ccccc2F)C1)N1CCCC1c1n[nH]c(=O)[nH]1 (centres undefined)	-8.0	-0.1	7.5*	-10.9	-0.1	1.9
CCCCOc1ccc(OCC(=O)N/N=C/c2cccc(OC)c2)cc1	0.7	-0.1	5.7*	-5.3	-0.2	-4.1
Cn1c(SCC(=O)N2CCc3ccccc32)nnc1-c1ccc(Cl)cc1	-4.9	0.1	1.7	1.4	/	/
COc1ccc(S(=O)(=O)Nc2cccnc2)cc1I	-3.9	0.1	5.1*	-5.4	0.4	-1.4
SMILES	TEAD-YAP block	FBW7 activator	GPR151 ag	MITF primary	GPR151 confirm	GPR119 ag
Cc1ccc(-c2csc(N3C(=O)CNC3=S)n2)cc1	-46.5	0.1	5.7*	16.1	-1.5	-18.8
CCOc1ccc(S(=O)(=O)Nc2cccc(-c3ccc4nncn4n3)c2)cc1	39.4*	0.1	9.8*	14.0	1.1	11.3
CCOC(=O)c1ccc(NC(=O)c2cn(CCC#N)nc2-c2ccc(F)cc2)cc1	1.5	0.1	-0.3	2.2	/	/
CC1(C)C(=O)C2(C(=O)Nc3ccccc3Br)CCC1C2 (centres undefined)	-1.4	-0.1	17.2*	2.9	-0.3	-11.5
CN(C)c1cccc(C(=O)OCC(=O)c2cc3ccccc3o2)c1	18.3	0.2	5.2*	7.8	-1.1	-4.8
O=C1N=c2ccc(F)cc2=C1c1sc(=S)n(-c2ccccc2)c1O	0.2	0.1	-1.0	0.6	/	/
COc1cccc(OC)c1C(=O)Nc1c(C)n(C)n(-c2ccccc2)c1=O	2.3	0.0	2.1	-5.1	/	/
CSc1cccc(NC(=O)N2CCN(c3ccc(C)nn3)CC2)c1	4.4	0.2	5.6*	1.5	0.9	-3.2
O=C(NCCC1=CCCCC1)c1cccnc1SCc1cccc(Br)c1	-3.4	-0.1	0.7	5.2	/	/
O=C(/C=C/c1cccc2ccccc12)NCc1ccccc1	-7.4	0.2	5.0*	15.3	-0.6	-8.3
CCc1ccc(-c2nc(=S)[nH][nH]2)cc1	-20.5	-0.1	7.6*	-1.2	1.0	6.3
CC(C)c1cc(CN2CCC(n3nccc3NC(=O)CCc3ccccc3)CC2)[nH]n1	-6.5	-0.2	0.3	-6.2	/	/
N#C/C(=C\c1ccc(-c2cc(Cl)ccc2Cl)o1)C(=O)Nc1cccc2ncccc12	/	/	5.7*	-1.1	0.1	7.6
CCCC(=O)NCc1ccc2[nH]c3c(c2c1)CCCC3	19.0	0.3	2.3	15.7	/	/
Cc1ccc(NC(=O)Cn2c(CCNC(=O)c3ccccc3)nc3ccccc32)cc1	7.6	0.5	-0.2	-1.8	/	/
COc1ccc(C)cc1S(=O)(=O)N(CC(=O)N1CCOCC1)Cc1ccccc1	3.0	0.2	12.1*	8.9	-0.6	-4.7
CC(C)NC(=O)/C(=C\c1ccccc1)NC(=O)c1ccc(Cl)cc1Cl	4.1	0.0	0.4	0.1	/	/
O=C(CS(=O)(=O)c1ccccc1)NCc1ccc2c(c1)OCO2	-2.8	0.0	5.1*	7.7	1.0	13.9
COCc1c(C(=O)N/N=C/c2ccc(Cl)cc2)nnn1-c1nonc1N	4.4	0.1	-0.5	5.7	/	/
Cc1ccc(CNc2ncnc3c2c(-c2ccccc2)cn3-c2ccc(Cl)cc2)cc1	-0.8	0.1	8.4*	-10.6	-0.3	-1.9
O=C(N1CCOCC1)N1CCN(Cc2ccc3c(c2)OCO3)CC1	10.6	-0.1	6.1*	7.0	0.3	-4.4
COc1ccc(CNC(=O)CCCn2c(SCC(=O)Nc3ccc(OC)cc3OC)nc3cc4c(cc3c2=O)OCO4)cc1	3.2	0.0	2.3	-6.7	/	/
CC1CCCC(NC(=O)C2N(Cc3ccc(F)cc3)C(=O)C3C(C(=O)Nc4ccc(Cl)cc4)C4C=CC32O4)C1C (centres undefined)	0.8	-0.1	5.3*	-8.9	-0.1	0.2
O=C/C(=C\Nn1cnnc1)c1nc2ccccc2o1	2.3	-0.2	15.1*	12.9	-0.3	-6.6
CC1CCCC(NC(=O)/C(C#N)=C/c2ccccc2)C1C (centres undefined)	0.5	0.3	2.3	-15.7	/	/
Cc1cc2n(n1)C(c1cccc(O)c1)Nc1ccccc1-2 (centres undefined)	7.0	-0.2	7.9*	10.5	0.2	3.4
